Source: PubChem BioAssay (NCI)
The panel holds about 79,000 compounds, 15% with a hit somewhere; the sample as a whole holds those more often. Values without a mark were called inactive. Active and inactive are the calls of the source. Cut-off read from the data, not from the text of the source: active = growth inhibition above about 70%; inactive = the rest.

What was measured:
[1] = NCI Yeast Anticancer Drug Screen. Data for the rad50 strain (AID 155);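 note: 0% = growth of vehicle-only cultures of the same strain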; details: S. cerevisiae rad50 strain growth inhibition, active compounds read high
How it was run: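 DNA repair mutant yeast, compound exposure, growth read-out; inhibition is taken relative to vehicle.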

[2] = NCI Yeast Anticancer Drug Screen. Data for the mec2-1 strain (AID 157); details: S. cerevisiae mec2-1 strain, active compounds read high
How it was run: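 Test agents were screened against the mec2-1 yeast strain, with defined DNA repair or cell cycle alteration. Growth was scored as inhibition against vehicle-only controls.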

[3] = NCI Yeast Anticancer Drug Screen. Data for the sgs1 mgt1 strain (AID 161);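 note: 0% = growth of cultures given vehicle only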; details: S. cerevisiae sgs1 mgt1 strain, active compounds read high
How it was run: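 Read-out: growth inhibition vs vehicle controls. Cells: mutant yeast strain deficient in DNA damage repair.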

[4] = NCI Yeast Anticancer Drug Screen. Data for the cln2 rad14 strain (AID 165);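 note: 0% = growth equal to vehicle treated cultures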; details: S. cerevisiae cln2 rad14 strain, active compounds read high
How it was run: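 Growth of compound-exposed yeast (cln2 rad14 genotype) measured and expressed as inhibition relative to vehicle.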

[5] = NCI Yeast Anticancer Drug Screen. Data for the bub3 strain (AID 167); details: S. cerevisiae bub3 mutant strain, active compounds read high
How it was run: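 In this screen, a yeast mutant lacking normal mitotic checkpoint function is challenged with compound. Relative growth versus vehicle gives the inhibition value.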

[6] = NCI Yeast Anticancer Drug Screen. Data for the mlh1 rad18 strain (AID 175); details: S. cerevisiae mlh1 rad18 strain growth inhibition, active compounds read high
How it was run: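 In this whole-cell yeast screen, a strain with altered DNA damage repair is challenged with compound, and its growth is measured against matched vehicle-treated controls.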

[7] = at 5.0 µM (retest, dose inferred, filed as 0.5)
[8] = at 50.0 µM (retest, dose inferred, filed as 5.0)

SMILES	growth inhibition [1, 7]	growth inhibition [1, 8]	growth inhibition ([1]; at 50.0 µM)	growth inhibition [2, 7]	growth inhibition [2, 8]	growth inhibition ([2]; at 50.0 µM)	growth inhibition [3, 7]	growth inhibition [3, 8]	growth inhibition ([3]; at 50.0 µM)	growth inhibition [4, 7]	growth inhibition [4, 8]	growth inhibition ([4]; at 50.0 µM)	growth inhibition [5, 7]	growth inhibition [5, 8]	growth inhibition ([5]; at 50.0 µM)	growth inhibition [6, 7]	growth inhibition [6, 8]	growth inhibition ([6]; at 50.0 µM)
O=S1(=O)C(Br)=Cc2ccccc21	16%	99% (active)	99.3% (active)	-6%	99% (active)	99.3% (active)	25%	99% (active)	98.7% (active)	17%	99% (active)	97.7% (active)	13%	99% (active)	99.4% (active)	23%	99% (active)	98.7% (active)
Cc1cc(C)nc(/C=C/c2ccccc2)c1	-1%	-10%	98.5% (active)	1%	7%	96.6% (active)	-9%	22%	98.6% (active)	-1%	16%	94.1% (active)	18%	29%	97.1% (active)	10%	18%	97.8% (active)
Cc1ccc(SCC#CC#CCS(=O)c2ccc(C)cc2)cc1 (configuration not stated)	100% (active)	98% (active)	98.3% (active)	87% (active)	99% (active)	98.5% (active)	100% (active)	99% (active)	97.8% (active)	44%	98% (active)	98% (active)	82% (active)	98% (active)	97% (active)	97% (active)	98% (active)	97.6% (active)
C/C(=N/O)c1ccc2c(c1)C(=NO)c1cc(/C(C)=N/O)ccc1-2	19%	98% (active)	89.9% (active)	-10%	99% (active)	94.7% (active)	10%	99% (active)	94.2% (active)	14%	99% (active)	93.7% (active)	21%	98% (active)	93.5% (active)	1%	98% (active)	91% (active)
COc1ccc(I)c(C=NC2CCCCC2)c1C	41%	94% (active)	97.2% (active)	16%	82% (active)	91.5% (active)	41%	92% (active)	99% (active)	1%	88% (active)	41.8%	35%	94% (active)	89.4% (active)	27%	93% (active)	94.7% (active)
CN(CCC(=O)/C(=C\c1ccc(Cl)cc1)c1ccccc1)Cc1ccccc1	98% (active)	98% (active)	62.9%	100% (active)	99% (active)	99% (active)	99% (active)	99% (active)	98.2% (active)	98% (active)	98% (active)	98.5% (active)	97% (active)	99% (active)	97.6% (active)	99% (active)	99% (active)	98.5% (active)
CC(=O)Nc1ccc(-c2nnc(SCC(=O)Nc3cccc(Cl)c3)o2)cc1	14%	45%	22.2%	1%	39%	15.6%	10%	33%	55.6%	15%	49%	-33.8%	8%	56%	73.7% (active)	2%	71% (active)	28.7%
CCCCCCCCCCCCSC(=NCC)NCC	89% (active)	99% (active)	99.6% (active)	79% (active)	100% (active)	99.8% (active)	98% (active)	100% (active)	48.8%	59%	99% (active)	99.1% (active)	96% (active)	100% (active)	99.6% (active)	89% (active)	99% (active)	99.5% (active)
CCOC(=O)c1c[nH]cc1-c1cn(S(=O)(=O)c2ccccc2)cc1C	38%	12%	29.2%	34%	14%	18.2%	69%	21%	49.6%	38%	15%	43.5%	89% (active)	38%	44%	82% (active)	28%	49%
Fc1ccc(C2SCc3nc4ccccc4n32)cc1Cl (configuration not stated)	32%	78% (active)	91.3% (active)	27%	72% (active)	93% (active)	37%	90% (active)	94.3% (active)	24%	69%	92.5% (active)	33%	88% (active)	91.8% (active)	41%	89% (active)	92.1% (active)
COc1cc2c[n+](C)c3c4ccccc4ccc3c2cc1OC (tested in a mixture with another compound)	27%	87% (active)	38%	24%	54%	8.85%	24%	90% (active)	7.1%	21%	69%	9.7%	27%	81% (active)	17.9%	35%	77% (active)	-18.6%
O=[N+]([O-])c1ccc(N2CCCC(n3cccc3)C2)c([N+](=O)[O-])c1 (configuration not stated)	7%	38%	47.6%	-2%	5%	46.2%	4%	27%	61.3%	12%	49%	50.2%	-9%	50%	67.6%	1%	55%	48.5%
CN1C(=O)C23SSC1(C)C(=O)N2c1ccccc1C3(C)C (configuration not stated)	97% (active)	99% (active)	99% (active)	98% (active)	96% (active)	99.6% (active)	99% (active)	100% (active)	98% (active)	98% (active)	99% (active)	99.3% (active)	98% (active)	99% (active)	99.2% (active)	99% (active)	99% (active)	99.3% (active)
CCOC(=O)C1=C(C)NC(=O)NC1c1coc2cc(C)cc(C)c2c1=O (configuration not stated)	-1%	10%	12.4%	-2%	15%	-5%	3%	14%	-2.5%	20%	5%	52.2%	14%	-4%	-15.8%	0%	1%	-7.1%
COc1cccc(/C=C2\CCC(CN(C)C)C2=O)c1 (configuration not stated)	27%	95% (active)	93.5% (active)	21%	99% (active)	93.8% (active)	39%	99% (active)	93.3% (active)	28%	98% (active)	91.6% (active)	48%	99% (active)	92.5% (active)	35%	99% (active)	91.7% (active)
CC[n+]1c(/C=C/c2ccc(N(C)C)cc2)ccc2ccccc21	-5%	99% (active)	99% (active)	23%	99% (active)	99.2% (active)	-2%	99% (active)	98% (active)	-5%	98% (active)	99% (active)	1%	99% (active)	98.8% (active)	13%	99% (active)	98.5% (active)
COc1cc2c(cc1O)CCN[C@@]21CS[C@H]2c3c(OC(C)=O)c(C)c4c(c3C(COC1=O)N1C2C2c3c(cc(C)c(OC)c3O)CC([C@@H]1O)N2C)OCO4 (some centres not stated)	98% (active)	99% (active)	92.7% (active)	99% (active)	99% (active)	94% (active)	99% (active)	99% (active)	93.4% (active)	99% (active)	99% (active)	91.6% (active)	99% (active)	99% (active)	93.2% (active)	99% (active)	99% (active)	92% (active)
COc1cc2c(c(C)c1O)[C@H]1COc3ccccc3[C@H]1O2	-24%	-9%	75.2% (active)	-38%	-9%	77.8% (active)	17%	13%	89.9% (active)	10%	11%	57%	10%	61%	83.9% (active)	-22%	10%	65.5%
O.O.O=Cc1cc(Br)cc(Br)c1O.O=Cc1cc(Br)cc(Br)c1O.[Co]	58%	99% (active)	99.2% (active)	25%	99% (active)	96.7% (active)	37%	89% (active)	99% (active)	15%	99% (active)	89.5% (active)	53%	99% (active)	90.5% (active)	79% (active)	99% (active)	99.2% (active)
